These results are taken from PubChem BioAssay AID493098 (Sanford-Burnham Center for Chemical Genomics, 2011).

Screen size: about 340,000 compounds; about 1,700 (0.5%) were called active. Only a selection was taken, and actives are over-represented in it overall. Values without a mark were called inactive.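 Rule for the calls: active = compounds whose inhibition of the agonist-driven luminescence signal at 20 µM reaches about 50% (limit read from the data); inactive = the rest.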

C-C chemokine receptor type 6 (Homo sapiens), sequence (P51684 whole entry, looked up): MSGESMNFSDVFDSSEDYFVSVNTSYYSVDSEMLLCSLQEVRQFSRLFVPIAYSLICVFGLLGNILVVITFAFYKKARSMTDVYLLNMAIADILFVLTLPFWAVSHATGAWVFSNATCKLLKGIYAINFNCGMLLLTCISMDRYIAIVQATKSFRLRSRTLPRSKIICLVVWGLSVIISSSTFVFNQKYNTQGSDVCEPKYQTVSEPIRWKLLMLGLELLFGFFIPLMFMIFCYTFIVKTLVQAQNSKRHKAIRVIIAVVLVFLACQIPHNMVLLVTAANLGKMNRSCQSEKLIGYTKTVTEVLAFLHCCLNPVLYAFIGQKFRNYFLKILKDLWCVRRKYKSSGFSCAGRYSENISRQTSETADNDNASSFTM

This experiment has as its target C-C chemokine receptor type 6 (Homo sapiens) (UniProt P51684). Description: CCR6 receptor antagonists, primary screen, cell-based, CHO-K1, luminescence, beta-arrestin, uHTS (AID 493098).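 Note: cells stimulated with CCL20 at 14 nM final; plate controls were DMSO with CCL20 for no effect and DMSO without agonist for full effect.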 The note with it: CHO-K1 CCR6 PathHunter beta-arrestin, CCL20-stimulated, at 20 µM, active compounds read high.
With `CC(=O)/C(=N\Nc1ccc(Cl)cc1Cl)Sc1cccc2cccnc12`, the inhibition (commonly the relative decrease from the control value, in per cent) was 65.9% (active).

As to `COc1ccc(C(=O)NC(=S)NNC(=O)c2c(-c3ccccc3)noc2C)cc1`, the inhibition was 32.9%.

As to `Cc1nc(SCC(=O)NC2CCCCC2C)c(C#N)c(C)c1C` (configuration not stated), the inhibition was 13%.

For the molecule `COC(=O)c1ccc([C@@H](O)[C@H](C)C(=O)CC(=O)OC(C)(C)C)cc1`, the inhibition is 0.65%.

As for `O=c1[nH]c(CN2CCN(S(=O)(=O)c3ccc4c(c3)OCCO4)CC2)nc2sc3c(c12)CCCC3`, the inhibition is 10.3%.

Regarding `Cc1ccc(NC(=S)Nc2ccc(F)cc2)cc1`, the inhibition is -4.89%.

Regarding `O=C1Nc2ccc(Br)cc2/C1=N/N=C/C1=C(N2CCOCC2)C(=C\c2ccccc2)/CC1`, the inhibition was 55.1% (active).

`Cc1cccc(C)c1N1CCN(S(=O)(=O)N2CCCCC2)CC1`: the inhibition is 18.8%.

With `O=C1c2ccccc2-c2ncnc3c(N4CCOCC4)cc(N4CCOCC4)c1c23`, the inhibition is 55.9% (active).

As for `Cc1cc2oc(=O)cc(CN(C)Cc3ccc(OC(F)F)cc3)c2cc1Cl`, the inhibition was 21.5%.

Consider `O=C(CCc1ccccc1)NNC(=O)COc1ccc(Cl)cc1`, for which the inhibition is 7.8%.

As to `CC(C)(C)CN1CCNC(=O)C1CC(=O)NC1Cc2ccccc2C1` (configuration not stated), the inhibition is -8.22%.

Turning to `CC(c1ccco1)N(C(=O)Nc1ccccc1)C1CCCCC1` (configuration not stated), the inhibition is 3.12%.

On to `Cc1cccc(-n2c(O)c(C=Nc3ccccc3N)c(=O)[nH]c2=O)c1`, for which the inhibition was 88.4% (active).

On to `c1nc(COc2nsnc2N2CCOCC2)cs1`, for which the inhibition was -2.16%.

In the case of `CCN1CCC(O)(/C=C/c2ccc(C)cc2)C(C(=O)/C=C/c2ccc(C)cc2)C1` (configuration not stated), the inhibition was 63.6% (active).

Turning to `Cc1ccc(Cn2c(C)c3cnn(CC(=O)NCc4ccccn4)c(=O)c3c2C)cc1`, the inhibition was -8.58%.

`NS(=O)(=O)c1ccc(CCNS(=O)(=O)c2cccc3cccnc23)cc1`: the inhibition is 12.6%.

Consider `O=C(O)c1ccccc1/C=N/Nc1ccc(S(=O)(=O)Nc2ccc(Cl)cc2)cc1[N+](=O)[O-]`, for which the inhibition was 46.4%.

For `CCN(CC)C(=O)CSc1nnc(CNc2ccc(F)cc2)n1Cc1ccco1`, the inhibition is 6.14%.

For `CCN(CC)CCCN=Cc1c(O)n(-c2ccc(C)cc2)c(=O)c2ccccc12`, the inhibition was 6.64%.

As for `COc1cccc2sc(Nc3nc(C)c(C(C)=O)s3)nc12`, the inhibition is 52.1% (active).

Take `Cc1ccccc1CSCCNC(=O)c1ccc(N(C)S(=O)(=O)c2ccccc2)cc1`: the inhibition is 32.2%.

As for `COc1cccc(CNC(=O)c2cccnc2Sc2ccc(Cl)cc2)c1`, the inhibition is -12.9%.

With `Cc1csc(NC(=S)Nc2cccc(Cl)c2)n1`, the inhibition is 60% (active).

`O=C(CO/N=C/c1ccc(OC(F)F)cc1)NCc1ccc(F)cc1`: the inhibition was 16.1%.

Regarding `CCOc1ccccc1NC(=O)COc1ccc(S(=O)(=O)N2CCCC2)cc1`, the inhibition is 17.1%.

As for `Cc1ccc(Oc2ccc3c(c2)C(=O)N(c2cccc4cccnc24)C3=O)cc1`, the inhibition was 8.43%.

As for `CC(=O)c1ccc(N=C2SCCCN2C(=O)C2CCCCC2)cc1`, the inhibition is 12.7%.

With `CN(CC(=O)O)C(=O)c1ccccc1`, the inhibition is -10.2%.

Consider `CC(Sc1nc2c([nH]c3ccccc32)c(=O)n1C)c1ccccc1` (configuration not stated), for which the inhibition is 5.65%.

As to `COC(=O)/C=C\C(=O)Nc1cccc([N+](=O)[O-])c1`, the inhibition was 106% (active).

Take `CC1=C/C(=N\OS(=O)(=O)c2ccccc2)C=CC1=O`: the inhibition was 80.3% (active).

For `S=C(NCCc1ccccc1)NCC1CCCO1` (configuration not stated), the inhibition was 8.39%.

For `COc1ccc(OC)c(-c2csc(NC(=O)C3=NNC(=O)CC3)n2)c1`, the inhibition is -1%.

For the molecule `COc1ccc2nc(Nc3nc(-c4cc5ccccc5oc4=O)cs3)sc2c1`, the inhibition was 54.4% (active).

As to `COc1ccc(Nc2cc(=O)n(-c3ccccc3)c3c2c(=O)n(C)c(=O)n3C)cc1`, the inhibition is 2.01%.

On to `CN(CCc1ccccn1)C(=O)c1ccc(OC2CCN(CCc3ccccc3)CC2)cc1`, for which the inhibition is 13.6%.

For the molecule `COC(=O)C1NN=C(C(=O)c2ccc(Br)cc2)C1c1cccc(Br)c1` (configuration not stated), the inhibition is 52.8% (active).

`CCCOC(=O)Cc1c(O)c2ccccc2[nH]c1=O`: the inhibition was -17.8%.

On to `CCOC(=O)c1c(C)[nH]c(C)c1S(=O)(=O)NCCCc1ccco1`, for which the inhibition is 0.21%.

As to `CCc1nnc(NC(=O)C2CCN(C(=O)c3ccccc3C)CC2)s1`, the inhibition was 1.37%.

In the case of `CC1CN(Cc2ccco2)C(=S)N(c2ccccc2)C1=O` (configuration not stated), the inhibition was 9.82%.

Turning to `Oc1ccc2ccccc2c1N=Nc1nccs1`, the inhibition is 94.3% (active).

As for `CN1CCN(/N=C2/C(=O)Nc3ccc([N+](=O)[O-])cc32)CC1`, the inhibition was 7.16%.

`O=C(Nc1ccccc1Cl)/C(Cl)=C(\Cl)S(=O)c1ccccc1` (configuration not stated): the inhibition was 95.1% (active).

With `S=c1[nH]nc(/C=C/c2ccccc2)o1`, the inhibition is -11.1%.

In the case of `O=C(O)c1ccc(NN=CC2=C(N3CCOCC3)/C(=C/c3ccccc3)CC2)cc1`, the inhibition was -7.52%.

Turning to `O=S(=O)(Nc1cc(Cl)ccc1N1CCOCC1)c1ccccc1Cl`, the inhibition is 17.2%.

On to `Cc1ccccc1N1C(=O)C2ON(c3ccccc3)C(c3ccncc3)C2C1=O` (configuration not stated), for which the inhibition is -6.39%.

With `Cc1cc(Cl)c(S(=O)(=O)NCc2cccnc2)cc1OCC(N)=O`, the inhibition was -11.7%.

`S=C(NN=C1CCN(Cc2ccccc2)CC1)NC1CCCCC1`: the inhibition is 21.4%.

For the molecule `O=[N+]([O-])c1cc(Br)c(O)c(/C=N/Nc2nc3ccccc3s2)c1`, the inhibition was 54.2% (active).

Regarding `O=C(NN=Cc1ccc([N+](=O)[O-])cc1)C1CC1`, the inhibition was -1.3%.

In the case of `CCCC(C(=O)OCCN(CC)CC)(c1ccccc1)c1ccccc1`, the inhibition is 11.6%.

Turning to `CN(C)/C=N/c1cc(=O)n(C)c(=O)n1CC1CC1`, the inhibition is -0.5%.

For the molecule `COc1ccc(N2CCN(CCNC(=O)c3nnc(Cc4c(F)cccc4Cl)o3)CC2)cc1`, the inhibition is 14.8%.

For `Cc1ccc(S(=O)(=O)N2CCN(C)CC2)cc1`, the inhibition is 13.6%.

Take `CC1(C)CC2CC(C)(CN2c2ncnc3ccc(Br)cc23)C1` (configuration not stated): the inhibition was 10.7%.

As to `O=C(CSc1ccc2nnc(-c3ccccc3)n2n1)N1CCCc2ccccc21`, the inhibition was -9.56%.

For the molecule `COC(=O)c1cccc(N(C(=O)CNC(=O)c2cccs2)C(C(=O)NCC2CCCO2)c2ccc(OC)c(OC)c2)c1` (configuration not stated), the inhibition is -0.67%.

`COC(=O)c1ccc(NCC(=O)c2ccccc2)cc1`: the inhibition was 72.6% (active).

Take `CCN1CCN(C(=O)CSc2ccc(C)cc2)CC1`: the inhibition was 6.4%.

On to `C/C(N)=C(\C#N)C(=O)NCCc1ccccn1`, for which the inhibition was 4.85%.

Turning to `CCc1c(C)nc2c(-c3ccccc3)c(C)nn2c1Nc1ccc(NC(C)=O)cc1`, the inhibition was 4.32%.

On to `Cc1cc(C(=O)N/N=C/c2cc([N+](=O)[O-])cc(C)c2O)n[nH]1`, for which the inhibition was 34.7%.

Take `O=c1nc(N/N=C/c2ccco2)cn[nH]1`: the inhibition was 3.85%.

On to `CC(=O)N(C1=C(Cl)C(=O)c2ccccc2C1=O)c1ccc(C(=O)O)cc1`, for which the inhibition is 11.9%.

Consider `COc1ccc(CCC(=O)c2ccc(OC)cc2)cc1`, for which the inhibition was 11.9%.

As to `OCCNc1nc(Nc2ccc(Cl)c(Cl)c2)nc2ccccc12`, the inhibition is -13.9%.

As for `CCOc1ccc(NC(=O)COC(=O)C2CCC(=O)N2)c([N+](=O)[O-])c1` (configuration not stated), the inhibition was -15.3%.

In the case of `Cc1cccc(NC(=O)c2nc(S(=O)(=O)Cc3ccccc3)ncc2Cl)c1`, the inhibition is 82% (active).

As for `CCN(CC)C(=O)c1nc[nH]c1C(=O)N(C)Cc1ccccc1`, the inhibition was 9.33%.

Take `Cc1nc(C)c(-c2nnc(-c3cccc(S(=O)(=O)N(C)C)c3)o2)cc1C(=O)NN`: the inhibition is 8.51%.

For the molecule `CN(C)S(=O)(=O)Oc1ccccc1C(=O)Nc1ccccc1Cl`, the inhibition is 8.47%.

On to `C#CCO[C@@H]1C[C@H](n2cnc3c(=O)[nH]c(NC(=O)C(C)C)nc32)O[C@@H]1CO`, for which the inhibition is -6.43%.

Turning to `C/C=C/C=C/C(=O)O`, the inhibition was -5.26%.

Turning to `CC(=O)c1sc(N/N=C/c2ccc(C(C)C)cc2)nc1C`, the inhibition was -0.42%.

As for `COc1cccc(OC)c1C(=O)NC(=S)Nc1ccc(N2CCOCC2)c(Cl)c1`, the inhibition was 8.18%.

Consider `O=[N+]([O-])c1ccc(C=NN=Cc2ccc([N+](=O)[O-])cc2)cc1`, for which the inhibition was 9.6%.

Turning to `O=C(Cc1c(Cl)cccc1Cl)NC1CC1`, the inhibition was -1.28%.

As to `O=C(NC1CC1)C(Cc1ccccc1)NS(=O)(=O)c1ccccc1F` (configuration not stated), the inhibition is 6.69%.

With `O=C(NNC(=O)c1cnccc1C(F)(F)F)c1ccc(Cl)cc1`, the inhibition is -1.91%.

In the case of `COc1cc(/C=C2/SC(=S)N(Cc3ccccc3)C2=O)cc(OC)c1O`, the inhibition was 52.9% (active).

As for `Cc1cc(C)c(C2C3=C(Nc4c2c(C)nn4-c2ccccn2)c2ccccc2C3=O)c(C)c1` (configuration not stated), the inhibition was 53.2% (active).

On to `CCCN(C(=O)COC(=O)CNS(=O)(=O)c1ccc(NC(C)=O)cc1)C1CCS(=O)(=O)C1` (configuration not stated), for which the inhibition is 4.25%.

In the case of `CC1CN(C(=O)COC(=O)c2cccc(NS(=O)(=O)c3ccccc3)c2)CC(C)O1` (configuration not stated), the inhibition is -4.23%.

For `Cc1ccc(/C([O-])=C(/C(=S)NCc2ccco2)[n+]2ccccc2)cc1[N+](=O)[O-]`, the inhibition was 14.2%.

Regarding `CCOC(=O)C1CCCN(C(=O)/C=C/c2ccc(OC)cc2)C1` (configuration not stated), the inhibition is 6.92%.

On to `COc1ccc(C(=O)NCC(=O)N/N=C/c2cccnc2)cc1`, for which the inhibition is -3.8%.

With `O=C1C(Cl)=C(Oc2ccccc2)C(=O)c2ccccc21`, the inhibition is 117% (active).

Take `O=C(COc1ncnc2ccccc12)NC(=O)NCc1ccccc1`: the inhibition was 3.38%.
